Calls of active or inactive are those of the source. Rule for the calls: active = hit-call score of the fitted dose curve at least 0.9, where 1 is the maximum; inactive = score below 0.9.
Experiments:
[1] = ATG_GLI_CIS: Attagene CIS-FACTORIAL HepG2 Assay for human Zinc Finger Protein GLI1 (AID 2282945); settings: HepG2, Attagene cis-factorial reporter mRNA, GLI element; actives raise or lower the signal
Procedure, shortened: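 Transiently transfected HepG2 cells report endogenous transcription factor activity via cis-element-driven reporter units. After 24 h compound exposure, reporter mRNA was measured by RT-PCR with capillary electrophoresis; bidirectional fitting against DMSO baseline.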

[2] = ATG_GRE_CIS: Attagene CIS-FACTORIAL HepG2 Assay for human Glucocorticoid Response Elements (GRE) (AID 2282947); settings: HepG2 GRE cis-reporter, Attagene multiplex mRNA; actives raise or lower the signal
Procedure, shortened: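 Transiently transfected HepG2 cells carrying GRE cis-reporter units (endogenous TF activity) dosed 24 h; reporter mRNA quantified by RT-PCR, 6-FAM labelling, HpaI digestion and capillary electrophoresis. Bidirectional fit versus DMSO baseline.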

[3] = ATG_ISRE_CIS: Attagene CIS-FACTORIAL HepG2 Assay for human Interferon Regulatory Factor 1 (IRF1) binding to an Interferon-Stimulated Response Element (ISRE) (AID 2282948); settings: HepG2 ISRE cis-reporter (Attagene), mRNA transcription readout; actives raise or lower the signal
Procedure, shortened: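 Quantitation relies on labelled RT-PCR fragments separated by capillary electrophoresis. Human HepG2 cells bearing cis-promoter reporter constructs were treated 24 h; DMSO served as baseline for bidirectional fitting.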

[4] = ATG_M_32_CIS: Attagene CIS-FACTORIAL HepG2 Assay for M32 Transcription Factor (Internal Marker) (AID 2282949); settings: HepG2 Attagene cis-factorial M32 reporter, mRNA; actives raise or lower the signal;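 note: background control marker of the multiplexed CIS panel rather than a real target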
Procedure, shortened: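 Fluorescent capillary electrophoresis peaks of HpaI-digested, FAM-labelled RT-PCR reporter products give the signal. Source: transiently transfected human liver HepG2 cells, 24 h after chemical dosing; bidirectional fitting against DMSO.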

[5] = ATG_M_06_CIS: Attagene CIS-FACTORIAL HepG2 Assay for M06 Transcription Factor (Internal Marker) (AID 2282950); settings: HepG2 Attagene CIS-FACTORIAL M06 internal marker reporter; actives raise or lower the signal
Procedure, shortened: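 HepG2 liver cells, 24 h exposure. Reporter transcripts from transfected cis-element constructs quantified by RT-PCR/capillary electrophoresis fluorescence. Bidirectional curve fit against DMSO.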

[6] = target: Hypoxia-inducible factor 1-alpha (Homo sapiens) (UniProt Q16665); assay: ATG_HIF1a_CIS: Attagene CIS-FACTORIAL HepG2 Assay for human Hypoxia Inducible Factor 1 (HIF1A) (AID 2282951); settings: HepG2 Attagene cis-factorial HIF1a reporter transcription; actives raise or lower the signal
Procedure, shortened: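 In this multiplexed cell assay, HepG2 cells bearing transfected cis reporters are dosed for 24 h and reporter mRNA is read by RT-PCR plus capillary electrophoresis; signal increases and decreases are both scored against DMSO.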

[7] = target: Hepatocyte nuclear factor 6 (Homo sapiens) (UniProt Q9UBC0); assay: ATG_HNF6_CIS: Attagene CIS-FACTORIAL HepG2 Assay for human Hepatocyte Nuclear Factor 6 (HNF6) (AID 2282952); settings: HepG2 Attagene cis-factorial HNF6 reporter transcription; actives raise or lower the signal
Procedure, shortened: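 HepG2, transient MRTU transfection (cis promoters); 24 h chemical exposure; total RNA → oligo(dT) RT → PCR → 6-FAM labelling → HpaI cut → CE; bidirectional fit vs DMSO.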

[8] = target: Heat shock factor protein 1 (Homo sapiens) (UniProt Q00613); assay: ATG_HSE_CIS: Attagene CIS-FACTORIAL HepG2 Assay for human Heat Shock Transcription Factor 1 (HSE) (AID 2282953); settings: HepG2 HSE cis-reporter, Attagene RNA transcription; actives raise or lower the signal
Procedure, shortened: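 Endogenous transcription factor activity captured via cis-promoter reporter units transfected into HepG2; treatment lasted 24 h. Fluorescence intensity of reporter fragments analysed with bidirectional curve fitting, DMSO baseline.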

[9] = ATG_MRE_CIS: Attagene CIS-FACTORIAL HepG2 Assay for human Metal Responsive Element (MRE) (AID 2282954); settings: HepG2 MRE cis-reporter transcription, Attagene multiplex; actives raise or lower the signal
Procedure, shortened: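 HepG2 cells transiently transfected with cis-element-driven reporter units; mRNA measured 24 h after dosing. Reporter transcripts quantified by RT-PCR, FAM labelling, HpaI digestion and capillary electrophoresis; bidirectional fit versus DMSO.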

[10] = ATG_PBREM_CIS: Attagene CIS-FACTORIAL HepG2 Assay for human Phenobarbital-responsive Enhancer Module (PBREM) (AID 2282955); settings: HepG2 PBREM cis-reporter, Attagene multiplexed transcription; actives raise or lower the signal
Procedure, shortened: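 After a 24 h incubation with test chemical, transfected HepG2 cells yield total RNA; reporter-specific RT-PCR products are fluorescently labelled, HpaI-digested and resolved by capillary electrophoresis against ROX size standards.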

[11] = target: Paired box protein Pax-6 (Homo sapiens) (UniProt P26367); assay: ATG_Pax6_CIS: Attagene CIS-FACTORIAL HepG2 Assay for human Paired Box 6 (PAX6) (AID 2282956); settings: HepG2 CIS-FACTORIAL PAX6 reporter transcription, RNA readout; actives raise or lower the signal
Procedure, shortened: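 After twenty-four hours of chemical exposure, transfected HepG2 cells are harvested for RNA. Cis-promoter reporter transcripts are amplified, fluorescently labelled and sized by capillary electrophoresis, with gain and loss of signal scored against DMSO.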

[12] = ATG_PXRE_CIS: Attagene CIS-FACTORIAL HepG2 Assay for human Pregnane X Receptor Element (PXRE) (AID 2282957); settings: HepG2 Attagene CIS-FACTORIAL PXRE reporter, mRNA; actives raise or lower the signal
Procedure, shortened: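 Transfect HepG2 with MRTUs (cis promoter elements); dose chemical, incubate 24 h; isolate RNA, RT with oligo(dT), PCR, 6-FAM label, HpaI cut, CE. Gain/loss fit vs DMSO.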

[13] = ATG_PPRE_CIS: Attagene CIS-FACTORIAL HepG2 Assay for human Peroxisome Proliferator-activated Response Element (PPRE) (AID 2282958); settings: HepG2 PPRE cis-element reporter, Attagene transcription factor profiling; actives raise or lower the signal
Procedure, shortened: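 Multiplexed reporter transcription units under cis-regulatory promoters were transfected into HepG2 cells to capture endogenous factor activity. A 24 h incubation preceded RNA isolation and fluorescent RT-PCR fragment analysis.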

[14] = ATG_Sox_CIS: Attagene CIS-FACTORIAL HepG2 Assay for human SRY-box transcription factor (SOX) (AID 2282960); settings: HepG2 Attagene cis-factorial SOX reporter, mRNA; actives raise or lower the signal
Procedure, shortened: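 After 24 h of chemical treatment, transfected HepG2 reporter cells are lysed for total RNA. Transcript levels come from RT-PCR with labelled primer extension and capillary electrophoresis, analysed bidirectionally versus DMSO.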

[15] = target: Transcription factor Sp1 (Homo sapiens) (UniProt P08047); assay: ATG_Sp1_CIS: Attagene CIS-FACTORIAL HepG2 Assay for human Specificity Protein 1 (Sp1) (AID 2282961); settings: HepG2 Sp1 cis-reporter transcription, actives raise or lower the signal
Procedure, shortened: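 Sp1-driven reporter mRNA, read as capillary electrophoresis fluorescence after RT-PCR, in transiently transfected HepG2 cells dosed for 24 h; signal change in either direction relative to DMSO.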

[16] = ATG_SREBP_CIS: Attagene CIS-FACTORIAL HepG2 Assay for human Sterol Regulatory Element Binding (SREBP) (AID 2282962); settings: HepG2 Attagene cis-factorial SREBP reporter, mRNA; actives raise or lower the signal
Procedure, shortened: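 Twenty-four hours after chemical dosing of transfected HepG2 cultures, reporter RNA was converted to cDNA, amplified, end-labelled with 6-FAM and resolved by capillary electrophoresis. Responses were fitted relative to DMSO.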

[17] = ATG_TA_CIS: Attagene CIS-FACTORIAL HepG2 Assay for human TA Basal Promoter (AID 2282964); settings: HepG2 Attagene CIS-factorial TA basal promoter reporter; actives raise or lower the signal
Procedure, shortened: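 Fluorescence from labelled RT-PCR reporter fragments, separated by capillary electrophoresis, gives the signal. Cells: HepG2 transiently carrying multiple reporter units, 24 h chemical dosing. Gain or loss relative to DMSO.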

[18] = ATG_RORE_CIS: Attagene CIS-FACTORIAL HepG2 Assay for human RAR-related Orphan Receptor Element (RORE) (AID 2282959); settings: HepG2 Attagene cis-factorial RORE reporter, mRNA; actives raise or lower the signal
Procedure, shortened: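 Fluorescence intensity of reporter-specific cDNA fragments, separated by capillary electrophoresis, gives the signal. Source: HepG2 liver cells transiently transfected with cis-element reporters and exposed 24 h; DMSO-normalized bidirectional fit.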

Sequence of Hypoxia-inducible factor 1-alpha (Homo sapiens) (Q16665 whole entry, looked up): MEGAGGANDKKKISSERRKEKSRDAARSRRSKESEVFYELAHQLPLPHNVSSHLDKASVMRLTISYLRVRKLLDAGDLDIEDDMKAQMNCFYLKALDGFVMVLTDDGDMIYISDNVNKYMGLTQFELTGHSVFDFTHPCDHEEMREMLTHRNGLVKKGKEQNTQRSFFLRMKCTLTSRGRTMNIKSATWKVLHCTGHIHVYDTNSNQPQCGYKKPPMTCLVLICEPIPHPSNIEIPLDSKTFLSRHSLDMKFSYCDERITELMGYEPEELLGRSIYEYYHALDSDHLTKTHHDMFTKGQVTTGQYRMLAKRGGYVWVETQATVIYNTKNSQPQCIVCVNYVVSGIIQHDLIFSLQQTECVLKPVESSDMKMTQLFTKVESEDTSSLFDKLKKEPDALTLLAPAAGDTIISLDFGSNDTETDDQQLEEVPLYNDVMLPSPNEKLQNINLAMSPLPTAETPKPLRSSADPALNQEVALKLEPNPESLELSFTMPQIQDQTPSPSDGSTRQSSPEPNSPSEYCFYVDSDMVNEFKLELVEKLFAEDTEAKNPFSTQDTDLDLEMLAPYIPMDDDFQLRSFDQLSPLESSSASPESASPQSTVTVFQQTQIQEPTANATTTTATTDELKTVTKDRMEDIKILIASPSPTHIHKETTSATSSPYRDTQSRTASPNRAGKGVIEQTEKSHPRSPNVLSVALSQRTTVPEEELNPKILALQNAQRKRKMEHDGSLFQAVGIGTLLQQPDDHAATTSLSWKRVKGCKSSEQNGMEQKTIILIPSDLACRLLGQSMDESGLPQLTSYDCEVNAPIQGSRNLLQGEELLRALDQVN
Sequence of Heat shock factor protein 1 (Homo sapiens) (Q00613 whole entry, looked up, the tested form may be a part): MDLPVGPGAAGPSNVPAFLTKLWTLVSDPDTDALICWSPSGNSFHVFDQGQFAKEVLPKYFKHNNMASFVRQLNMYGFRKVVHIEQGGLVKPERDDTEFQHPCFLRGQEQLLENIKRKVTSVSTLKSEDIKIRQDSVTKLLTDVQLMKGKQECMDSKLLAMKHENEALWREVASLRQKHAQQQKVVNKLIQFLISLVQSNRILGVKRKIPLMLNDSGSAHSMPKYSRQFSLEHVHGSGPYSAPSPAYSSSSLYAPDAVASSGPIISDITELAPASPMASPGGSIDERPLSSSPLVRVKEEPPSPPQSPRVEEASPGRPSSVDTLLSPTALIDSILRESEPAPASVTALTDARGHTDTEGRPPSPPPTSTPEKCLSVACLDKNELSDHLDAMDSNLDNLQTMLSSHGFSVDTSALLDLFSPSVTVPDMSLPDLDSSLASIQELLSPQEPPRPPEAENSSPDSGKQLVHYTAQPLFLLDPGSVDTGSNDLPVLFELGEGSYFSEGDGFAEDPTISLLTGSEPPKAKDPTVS
Sequence of Paired box protein Pax-6 (Homo sapiens) (P26367 whole entry, looked up): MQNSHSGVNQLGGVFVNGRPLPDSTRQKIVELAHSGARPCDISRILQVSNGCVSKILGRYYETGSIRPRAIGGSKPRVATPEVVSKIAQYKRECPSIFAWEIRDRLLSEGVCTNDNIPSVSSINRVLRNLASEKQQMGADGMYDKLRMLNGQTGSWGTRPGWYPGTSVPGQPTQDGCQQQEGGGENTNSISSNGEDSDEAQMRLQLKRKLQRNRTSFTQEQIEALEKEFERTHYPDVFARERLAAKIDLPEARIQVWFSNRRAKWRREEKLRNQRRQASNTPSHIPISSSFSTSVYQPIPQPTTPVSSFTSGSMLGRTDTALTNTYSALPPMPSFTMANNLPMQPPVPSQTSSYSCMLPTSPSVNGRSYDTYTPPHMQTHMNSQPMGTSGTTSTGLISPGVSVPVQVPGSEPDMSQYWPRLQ
Sequence of Hepatocyte nuclear factor 6 (Homo sapiens) (Q9UBC0 whole entry, looked up): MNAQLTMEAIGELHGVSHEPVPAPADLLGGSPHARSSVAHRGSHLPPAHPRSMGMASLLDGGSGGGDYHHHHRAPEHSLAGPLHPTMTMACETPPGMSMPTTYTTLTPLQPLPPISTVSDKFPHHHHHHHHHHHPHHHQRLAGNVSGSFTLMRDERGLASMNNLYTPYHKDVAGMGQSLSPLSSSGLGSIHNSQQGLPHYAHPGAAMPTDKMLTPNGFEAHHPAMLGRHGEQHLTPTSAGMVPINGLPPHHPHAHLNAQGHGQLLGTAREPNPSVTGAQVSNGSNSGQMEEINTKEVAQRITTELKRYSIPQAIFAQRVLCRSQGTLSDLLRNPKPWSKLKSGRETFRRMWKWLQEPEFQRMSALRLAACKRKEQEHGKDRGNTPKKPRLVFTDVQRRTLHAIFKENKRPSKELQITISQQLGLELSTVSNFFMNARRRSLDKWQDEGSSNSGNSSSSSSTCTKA
Sequence of Transcription factor Sp1 (Homo sapiens) (P08047 whole entry, looked up): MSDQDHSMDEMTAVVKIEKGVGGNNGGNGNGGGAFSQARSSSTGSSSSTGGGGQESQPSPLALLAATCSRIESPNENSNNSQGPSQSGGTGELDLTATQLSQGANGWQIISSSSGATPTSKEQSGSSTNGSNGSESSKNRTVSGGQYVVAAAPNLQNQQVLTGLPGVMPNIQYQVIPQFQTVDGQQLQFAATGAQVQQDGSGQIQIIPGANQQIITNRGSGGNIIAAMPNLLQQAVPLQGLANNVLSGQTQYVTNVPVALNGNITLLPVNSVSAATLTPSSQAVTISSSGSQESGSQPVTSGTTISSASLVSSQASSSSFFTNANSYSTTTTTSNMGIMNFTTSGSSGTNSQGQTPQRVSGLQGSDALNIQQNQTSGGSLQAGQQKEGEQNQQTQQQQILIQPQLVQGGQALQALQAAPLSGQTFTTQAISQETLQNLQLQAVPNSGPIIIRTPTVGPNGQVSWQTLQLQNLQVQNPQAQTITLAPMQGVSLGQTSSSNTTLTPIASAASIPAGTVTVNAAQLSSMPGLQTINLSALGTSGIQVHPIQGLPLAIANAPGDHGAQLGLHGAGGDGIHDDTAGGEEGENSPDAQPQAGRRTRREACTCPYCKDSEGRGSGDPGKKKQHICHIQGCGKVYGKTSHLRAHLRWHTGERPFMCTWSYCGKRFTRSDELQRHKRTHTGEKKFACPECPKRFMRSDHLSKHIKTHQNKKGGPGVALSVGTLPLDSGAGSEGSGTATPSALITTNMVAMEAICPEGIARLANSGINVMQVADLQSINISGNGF

**Q.** Which outcome [1] does the source give for `O=[N+]([O-])c1c(Cl)c(Cl)c(Cl)c(Cl)c1Cl` here?
**A.** inactive

**Q.** And the outcome [2]?
**A.** inactive

**Q.** What about the outcome [3] of the same compound?
**A.** inactive

**Q.** And the outcome [4]?
**A.** inactive

**Q.** What about the outcome [5] of the same compound?
**A.** inactive

**Q.** What about the AC50 [6] of the same compound?
**A.** 37.6 µM (active)

**Q.** And the outcome [7]?
**A.** inactive

**Q.** What about the AC50 [8] of the same compound?
**A.** 80.8 µM (active)

**Q.** What about the AC50 [9] of the same compound?
**A.** 50 µM (active)

**Q.** What about the outcome [10] of the same compound?
**A.** inactive

**Q.** What about the AC50 [11] of the same compound?
**A.** 50 µM (active)

**Q.** And the outcome [12]?
**A.** inactive

**Q.** What about the AC50 [13] of the same compound?
**A.** 2.32 µM (active)

**Q.** And the outcome [14]?
**A.** inactive

**Q.** And the outcome [15]?
**A.** inactive

**Q.** What about the outcome [16] of the same compound?
**A.** inactive

**Q.** What about the outcome [17] of the same compound?
**A.** inactive

**Q.** With `N#CN` as the compound, how does the outcome [1] read?
**A.** inactive

**Q.** And the outcome [2]?
**A.** inactive

**Q.** And the outcome [3]?
**A.** inactive

**Q.** What about the outcome [4] of the same compound?
**A.** inactive

**Q.** And the outcome [5]?
**A.** inactive

**Q.** What about the outcome [6] of the same compound?
**A.** inactive

**Q.** What about the outcome [7] of the same compound?
**A.** inactive

**Q.** What about the outcome [8] of the same compound?
**A.** inactive

**Q.** What about the outcome [9] of the same compound?
**A.** inactive

**Q.** And the outcome [10]?
**A.** inactive

**Q.** What about the outcome [11] of the same compound?
**A.** inactive

**Q.** And the outcome [12]?
**A.** inactive

**Q.** And the outcome [13]?
**A.** inactive

**Q.** And the outcome [14]?
**A.** inactive

**Q.** And the outcome [15]?
**A.** inactive

**Q.** What about the outcome [16] of the same compound?
**A.** inactive

**Q.** What about the outcome [17] of the same compound?
**A.** inactive

**Q.** Which results are given for `CCOCN(C(=O)CCl)c1c(C)cccc1CC`?
**A.** outcome [1]: inactive; outcome [2]: inactive; outcome [3]: inactive; outcome [4]: inactive; outcome [5]: inactive; outcome [6]: inactive; outcome [7]: inactive; outcome [8]: inactive; outcome [9]: inactive; outcome [10]: inactive; outcome [11]: inactive; AC50 [12]: 0.468 µM (active); outcome [18]: inactive; outcome [14]: inactive; outcome [15]: inactive; outcome [16]: inactive; outcome [17]: inactive

**Q.** What does the source list for `CC1(C)C(C=C(Cl)Cl)C1C(=O)OC(C#N)c1ccc(F)c(Oc2ccccc2)c1` (stereo not drawn)?
**A.** outcome [1]: inactive; outcome [2]: inactive; outcome [3]: inactive; outcome [4]: inactive; outcome [5]: inactive; outcome [6]: inactive; outcome [7]: inactive; outcome [8]: inactive; outcome [9]: inactive; outcome [10]: inactive; outcome [11]: inactive; AC50 [12]: 2.93 µM (active); AC50 [13]: 8.12 µM (active); outcome [14]: inactive; outcome [15]: inactive; outcome [16]: inactive; outcome [17]: inactive

From PubChem BioAssay (EPA / NIEHS)
